p53null 32C tox = p53 null cell cytotoxicity, permissive temperature; Potency, µM (doses to about 46.1 µM), for the others: at the top dose activity change, negative = cytotoxicity, actives largely listed as cytotoxic; 55,000 tested, 0.62% active; H1299-neo p53 null cells, ATP luminescence, 24 h, 32C; AID 903;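 also: 0% = DMSO only and -100% = full killing by 100 µM tamoxifen; nearly all actives have a fitted effect of over 55% in size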
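H1299-neo (p53 null) cells, 600/well, treated 24 h at 32C with compound up to 46 uM; ATPlite luminescence viability, normalized to DMSO and 100 uM tamoxifen; AC50 by Hill fit.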
PMP22 txn prim = PMP22 gene transcription modulation | S16 Pmp22-F2sN Schwann cells, FLuc/NLuc coincidence luminescence, 24 h | Potency, µM (top dose mostly 57.5 µM), for the others: top-dose activity change, negative = inhibition, hits mostly inhibitors | 43,000 tested, 2% active | AID 1508649; active = clear falling dose curves in both reporters; inconclusive = both reporters move, but less clearly or upward; inactive = either reporter flat; the % is the NLuc reporter signal
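Rat S16 Pmp22-F2sN cells, 500-1,000/well in phenol red-free DMEM + 10% FBS, compound-treated 24 h (37C, 5% CO2). Luminescence: FLuc read, Stop&Glo added, NLuc read.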
p53null 39C tox = kills p53 null cells at the nonpermissive temperature; H1299 p53-null (neo) cells, 39C, ATPlite viability, 24 h; Potency, µM (doses to about 46.1 µM), for inactives: at the top dose activity, negative = cell killing, actives largely listed as cytotoxic; 55,000 tested, 0.97% active; AID 904;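 also: 0% = DMSO only and -100% = full killing by 100 µM tamoxifen; nearly all actives have a fitted effect of over 50% in size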
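Following overnight plating at 37C (600 cells/well), H1299-neo or H1299-p53A138V cells are dosed up to 46 uM. Incubation lasts 24 hr at 39C before ATP detection.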
SKOV3 invasion = blocks SKOV3ip1 adhesion and invasion in omental model; SKOV3ip1-GFP adhesion/invasion on 3D omental model, fluorescence; Potency, µM (highest dose often 45.8 µM), without a hit: at the top dose activity change, negative = inhibition, usual class: inhibitors; 46,000 tested, 0.1% active;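 also: plate controls were DMSO wells for no effect and tomatine positive control wells for full effect; nearly all actives have a fitted effect of over 65% in size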
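qHTS, 4-pt dose (0.36-46 umol/L); SKOV3ip1-GFP, 1,200 cells/well, no FBS; primary omental fibroblast/mesothelial co-culture 48 h pre-grown; 2 h RT + 16 h 37 C; PBS wash, 4% PFA; GFP count 488/509 nm.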
S16 viability = cytotoxicity in S16 Pmp22-F2sN Schwann cells | S16 Pmp22-F2sN Schwann cells viability, CellTiter-Glo, 24 h | Potency, µM (top dose mostly 57.5 µM), inactives show at the top dose activity change, negative = cytotoxicity, actives largely listed as cytotoxic | 43,000 tested, 0.48% active | AID 1508642; also: nearly all actives have a fitted effect of over 65% in size
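Viability was measured by CellTiter-Glo luminescence (15 min, room temperature). This followed 24 h at 37 °C of compound exposure (23 nL pin transfer) in S16 Pmp22-F2sN Schwann cells, 500-1,000 per well.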
mTORC1 inh = mTORC1 pathway inhibition measured by phospho-rpS6; 44,000 tested, 0.78% active; Potency, µM (titrated, usually from 38.3 µM), for inactives: at the top dose activity change, negative = inhibition, usual class: inhibitors; AID 493208; Tsc2-/- p53-/- MEF, phospho-rpS6 immunofluorescence/PI, 24 h;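 also: plate controls were DMSO for no effect and rapamycin for full effect; nearly all actives have a fitted effect of over 50% in size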
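Immunofluorescence of rpS6 phosphorylation in Tsc2-/-, p53-/- MEFs after 24 h compound exposure, normalized to propidium iodide signal. Activity is expressed as % positive cells, thresholded with 7.5 nM rapamycin.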
An asterisk follows results filed as active; i = inactive; ? = inconclusive; · = no result given. Only some compounds are listed: those with a hit (about 3% of all), similar ones and a draw of the others. Unless noted, calls follow the shape of the dose curve; as a rule, active = well fitted curve in the direction sought with a large enough effect; inconclusive = small, poorly fitted or top-dose-only effect, or another doubt; inactive = no such curve, though single readings can be large; an effect the other way counts as inactive or inconclusive. Unless noted, % is scaled to controls: 0 for no effect and ±100 for the full control effect; potency is read from the fitted curve at half-maximal effect.

SMILES	p53null 32C tox	PMP22 txn prim	p53null 39C tox	SKOV3 invasion	S16 viability	mTORC1 inh
CS(=O)(=O)c1ccc(-c2cnc(N)c(C(=O)Nc3ccccc3)n2)cc1	·	·	·	13.1%	·	·
Cc1cc(Nc2cccc(C(F)(F)F)c2)nc2ccc(NC(=O)c3cccnc3)cc12	28.2µM*	?	?	11.2µM*	?	?
O=C(c1cc(Cc2n[nH]c(=O)c3ccccc23)ccc1F)N1CCN(C(=O)C2CC2)CC1	·	·	·	-0.3%	·	·
Cc1cnc(Nc2ccc(CN3CCOCC3)cc2)nc1Nc1cccc(S(=O)(=O)NC(C)(C)C)c1	·	·	·	-23.5%	·	·
O=C(CCc1cn(Cc2ccccc2F)c2ccccc12)NCc1ccc(Cl)cc1	1.4%	-23.3%	-19.9%	18.2%	4.6%	-10.8%
CCN(CC)CCN(C(=O)c1ccco1)c1nc2c(C)c(C)ccc2s1	-16.7%	?	-12.2%	-5.6%	-12.1%	-6.4%
COc1cc(Cl)c(NS(=O)(=O)c2ccc(-c3cnc(C4CC4)o3)cc2)c(OC)c1	-4.6%	2.99µM*	?	5.7%	1.26µM*	-29.3%
O=C(NCC(c1ccco1)S(=O)(=O)c1cccs1)c1ccc(Cl)cc1 (configuration not stated)	5.1%	-24.2%	3.2%	8.3%	-10.0%	0.2%
Cc1cccc(CS(=O)(=O)c2ncc(Cl)c(C(=O)NCc3ccccc3)n2)c1	19.1%	?	?	-12.4%	20µM*	18.5µM*
CCOC(=O)N1CCN([N+]([O-])=NOc2ccc([N+](=O)[O-])cc2C#N)CC1	·	·	·	4.3%	·	·
CCc1ccc2nc(N3CCC(C(=O)NCCC(C)C)CC3)sc2c1	?	?	6.31µM*	-4.3%	0.7%	0.0%
CCCN(CCC)CC(O)Cn1cc(/C=C/C(=O)c2ccc(OC)cc2)c2ccccc21 (configuration not stated)	?	?	?	?	?	14.7µM*
Cc1ccc(C(N)=O)cc1Nc1nccc(-c2cn(C(C)C)c3cnccc23)n1	·	·	·	-13.1%	·	·
Cn1c(=O)c2c(nc(NCc3ccccc3)n2Cc2ccccc2Cl)n(C)c1=O	2.3%	-2.8%	-15.5%	i	?	7.5%
OCCN1C[C@H](O)[C@@H](O)[C@H](O)[C@@H]1CO	·	·	·	-1.2%	·	·
Cc1nc(NC(=O)N2CCC[C@@H]2C(N)=O)sc1-c1csc(C(C)(C)C)n1	·	·	·	3.4%	·	·
O=C(CSc1c2c(nc3cc(Cl)ccc13)CCCC2)NCc1ccccc1Cl	12.3%	?	?	?	?	-26.5%
Cc1cccc2c1-c1sc(C(=O)NCCCN3CCN(c4ccccc4F)CC3)cc1CO2	-12.5%	?	?	?	?	-24.6%
Cc1ccc(C(=O)Nc2nc3ccc(S(C)(=O)=O)cc3s2)o1	12.6µM*	·	10µM*	·	·	·
CCOc1ccc(-c2nonc2NC(=O)c2oc3ccc(Br)cc3c2C)cc1	12.6µM*	?	?	-3.8%	-14.9%	-22.9%
COc1ccccc1CNC(=O)CCc1c(C)nn(-c2ccc(N3CCOCC3)nn2)c1C	7.3%	0.7%	-6.8%	i	2.0%	2.6%
CN1c2cc(Cl)ccc2-c2nc(SCC(=O)Nc3ccc(F)cc3F)ncc2S1(=O)=O	-7.5%	?	?	-6.9%	25.1µM*	-7.3%
O=C(Nc1nc2c(s1)CCCC2)c1ccc2ncsc2c1	12.6µM*	·	11.2µM*	·	·	·
O=S(=O)(NCC(c1ccco1)S(=O)(=O)c1cccs1)c1ccc(F)c(C(F)(F)F)c1 (configuration not stated)	-0.4%	7.27µM*	-2.5%	-4.0%	2.51µM*	-6.9%
CC(=O)c1cccc(NC(=O)c2noc3c2CCCC3)c1	?	·	?	31.5%	·	1.1%
SMILES	p53null 32C tox	PMP22 txn prim	p53null 39C tox	SKOV3 invasion	S16 viability	mTORC1 inh
Cn1c(=O)c(Oc2ccc(F)cc2F)cc2cnc(NC3CCOCC3)nc21	·	·	·	-20.3%	·	·
COc1ccc(OC)c(NC(=O)c2nnn(CC(=O)Nc3ccc(C(C)C)cc3)c2N)c1	-4.8%	-27.0%	?	i	3.4%	16.5µM*
Cc1ccc(CN2C(=O)c3ccccc3Sc3ccc(C(=O)NCCCN4CCOCC4)cc32)cc1	-12.1%	?	?	i	-27.6%	11.7µM*
CCOc1ccc(S(=O)(=O)NCC(c2ccco2)S(=O)(=O)c2ccc(C)cc2)cc1 (configuration not stated)	0.9%	?	-4.7%	-1.5%	-2.0%	0.9%
Cc1cccc(N2CCN(c3ncnc4onc(C)c34)CC2C)c1 (configuration not stated)	?	11.3µM*	?	-3.6%	?	-1.8%
C[C@@H](CN1CC(=O)NC(=O)C1)N1CC(=O)NC(=O)C1	·	·	·	-10.2%	·	·
CC(C)c1ccc(Nc2c(-c3ccccc3O)nc3cnccn23)cc1	33.7%	?	25.1µM*	-11.1%	-9.1%	-25.1%
Cc1cncn1CCc1nc2c3ccccc3nc(SCC(=O)Nc3cccc(Cl)c3)n2n1	?	?	?	?	28.2µM*	?
COC(=O)c1c(SCC(=O)Nc2cc(F)ccc2F)[nH]c2ccc(C)cc2c1=O	?	-15.2%	?	98.4%	?	2.3%
O=S(=O)(Nc1cccc(-c2ccc(N3CCCCC3)nn2)c1)c1cccc(F)c1	?	·	10µM*	i	·	-3.2%
CN(C)Cc1cccc(N=C(c2ccccc2)c2c(O)[nH]c3cc(C(=O)N(C)C)ccc23)c1	·	·	·	14.3%	·	·
CCCOCc1cc(CN2CCN(c3ccccc3OC)CC2)c(O)c2ncccc12	15.8µM*	5.77µM*	3.16µM*	i	10µM*	9.27µM*
CN(C)c1ccc(/C=C(\C#N)c2nc3ccccc3c(=O)[nH]2)cc1	0.316µM*	?	?	-9.3%	7.1%	-18.4%
CCN(CC)c1ccc(C(=O)NCc2ccc3c(c2)CCN3C(=O)c2ccc(F)cc2)cc1	7.1%	7.27µM*	17.4%	0.3%	?	-7.0%
CC(C)c1ccc(C2=CC(c3cccc(Cl)c3)n3c(nc4ccccc43)N2)cc1 (configuration not stated)	22.4µM*	?	?	-9.6%	-19.3%	-4.5%
Fc1ccc(-c2cn3cc(Cc4ccccc4Cl)sc3n2)cc1	?	-3.6%	7.94µM*	-29.9%	-1.3%	-2.6%

Screening results: PubChem, National Center for Advancing Translational Sciences (NCATS)
